# Tested on: TYK2(JH1domain-catalytic)
# Conditions: Compound Concentration (nM):1000
# 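Also: KINOMEscan scanMAX binding as percent activity remaining versus control; lower means stronger binding.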
row,Compound,Percent Control [%]
1,COc1cc(N2CCN(C(C)C)CC2)ccc1Nc1nc(Nc2ccc(F)cc2C(=O)NC[C@@H](O)CO)c2cc[nH]c2n1 [GSK1392956A],100
2,Nc1ncnc2occ(-c3ccc(NC(=O)Nc4cc(C(F)(F)F)ccc4F)cc3)c12 [GW770249X],100
3,NS(=O)(=O)c1ccc(N/N=C2\C(=O)Nc3ccc(C(=O)NCc4ccncc4)cc32)cc1 [GW300657X],70
4,COc1cccc(-c2c[nH]c3c(N/N=C/c4ccncc4)ncnc23)c1 [GW814408X],19
5,COc1ccc2c(-c3ccnc(Nc4cccc(OC(F)(F)F)c4)n3)cnn2n1 [GW810372X],98
6,CCS(=O)(=O)c1ccc(OC)c(Nc2ncc(-c3cccc(OC)c3)o2)c1 [GW580509X],100
7,Cl.O=C(Nc1ccc(Oc2ccc3[nH]c(NC(=O)c4ccco4)nc3c2)cc1)Nc1cc(C(F)(F)F)ccc1F [GW683134A],100
8,CCn1c(-c2nonc2N)nc2c(C#CC(C)(C)O)nc(OCCNC)cc21.Cl [GSK949675],95
9,COc1cccc(-n2ncc3c(N/N=C/c4ccncc4)ncnc32)c1 [GW784752X],88
10,COc1ccccc1-c1cc(/C=C2\C(=O)Nc3ncc(Br)cc32)cc(Br)c1O [GW442130X],76
11,Cl.O=C(O[C@H]1CN[C@H](C#Cc2cc3ncnc(Nc4ccc5c(cnn5Cc5ccccc5)c4)c3s2)C1)N1CCOCC1 [GSK200398A],100
12,COc1cc2ncn(-c3cc(O[C@H](C)c4ccccc4Cl)c(C(N)=O)s3)c2cc1OC [GSK237701A],45
13,Cl.O=C(Nc1ccc(Oc2ccc3[nH]c(NC(=O)c4ccccc4)nc3c2)cc1)Nc1cc(C(F)(F)F)ccc1F [GW709042A],100
14,NS(=O)(=O)c1ccc(N/N=C2\C(=O)Nc3ccc(C(=O)NCCc4c[nH]cn4)cc32)cc1 [GW300660X],81
15,CN1CCN(C(=O)c2ccc(NC(=O)Nc3ccc(N(C)c4ccnc(Nc5ccc(CS(C)(=O)=O)cc5)n4)cc3)cc2)CC1.Cl [GW830263A],4.2
16,CN(C)CCNC(=O)Nc1ccc(N(C)c2ccnc(Nc3ccc(CS(C)(=O)=O)cc3)n2)cc1.Cl [GW830900A],35

row,Compound,Percent Control [%]
1,COc1cc(C)c(N(C)C(=O)CN(C)C)cc1Nc1nc(Nc2cccc(F)c2C(N)=O)c2cc[nH]c2n1 [GSK2219385],100
2,CCS(=O)(=O)c1ccc(OC)c(Nc2ncc(-c3cccc(F)c3)o2)c1 [GW621970X],100
3,Cc1cc(O)cc(C)c1/C=C/c1cncc(C(N)=O)c1 [GW435821X],100
4,COc1ccc(COc2ccc(Cc3cnc(N)nc3N)cc2OC)cc1 [GW632580X],100
5,COc1cc(/C=N/Nc2ncnc3[nH]ncc23)ccc1O [GW578748X],43
6,NS(=O)(=O)c1ccc(N/N=C2\C(=O)Nc3ccc(Cl)cc32)cc1 [GW280670X],98
7,CN(C)c1cc2c(Nc3ccc4c(cnn4Cc4ccccc4)c3)ncnc2cn1 [GW282974X],100
8,COc1cc(C=NNc2ncnc3c2cnn3-c2ccccc2)ccc1O [GW513184X],47
9,CC(C)COC(=O)c1ccc2c(c1)/C(=C/Nc1ccc(S(N)(=O)=O)cc1)C(=O)N2 [GW416981X],42
10,C[C@@H](Oc1cc(-n2cnc3ccc(OC4CCN(C)CC4)cc32)sc1C(N)=O)c1ccccc1Cl [GSK579289A],100
11,COC(=O)Nc1nc2ccc(Oc3ccc(NC(=O)Nc4cc(C(F)(F)F)ccc4F)cc3)cc2s1.Cl [GW693917A],100
12,O=C1Nc2ccc(C(=O)c3ccco3)cc2C1=Cc1cc(Cl)c(O)c(Cl)c1 [GW406108X],35
13,Cl.O=S1CCN(Cc2ccc(-c3ccc4ncnc(Nc5ccc(OCc6ccccc6)c(F)c5)c4c3)o2)CC1 [GW576924A],100
14,CC1=C(C(=O)Nc2ccc3[nH]ncc3c2)C(c2ccc(Cl)c(Cl)c2)CC(=O)N1 (centres unmarked) [GSK299115A],14
15,O=C(Nc1n[nH]c2nc(-c3ccc(O)cc3)c(Br)cc12)C1CC1 [SB-725317],52
16,COc1ccc2cc(-c3c(-c4ccncc4)nc(-c4ccc(S(C)(=O)=O)cc4C)n3C)ccc2c1 [SB-633825],73

# Source: paper PMC7826789 (International Journal of Molecular Sciences, 2021)
